Here are results for 40 compounds from PubChem BioAssay (NCATS).

The assay can be described thus: qHTS profiling for inhibitors of Plasmodium falciparum (DD2) proliferation (AID 743323). To be noted: lower = more inhibition; at 28.7 µM (top of the series) unless noted. The text has this: Plasmodium falciparum is a virulent malarial parasite that kills 1-2 million people worldwide each year. Transmitted by mosquitoes, the sporozoite form of the parasite enters the blood stream to infect hepatocytes, where they become merozoites that infect red blood cells (erythrocytes). Within erythrocytes, merozoites begin a […] cycle of growth and division, after which the parasite is released to infect new red blood cells. Gametocytes, which form within erythrocytes as well, circulate in the bloodstream and are ingested by the mosquito, thereby completing the life cycle. To profile malarial isolates for differential chemical responses and to identify inhibitors of malarial growth, an assay that measures P. falciparum growth and replication within erythrocytes was employed. This assay uses a DNA binding fluorescent dye (SYBR Green) to detect parasite DNA following cell lysis. Because mature erythrocytes lack DNA, only Plasmodium-derived DNA is detected.
The SYBR Green viability assay was adapted from a method described previously (Plouffe et al., 2008). For screening 3 ul culture medium was dispensed into 1536 well black clear bottom plates (Aurora Biotechnologies) using a Multidrop Combi (Thermo Fisher Scientific Inc.), 23 nL compounds in DMSO were added by a pin tool (Kalypsys), and 5 ul of erythrocytes infected with P. falciparum (0.3% parasitemia, 2.5% hematocrit final concentration) were added. The plates were incubated at 37 C in a humidified incubator in 5% CO2 for 72 h, and 2 ul lysis buffer (20 mM Tris HCl, 10 mM EDTA, 0.16% saponin, […]% triton X, 10X SYBR Green I supplied as 10,000X […] by Invitrogen) was added to each well. The plates were mixed for 25 sec with gentle shaking and incubated overnight at room temperature in the dark. The following morning, fluorescence intensity at 485(14) nm excitation and 535(25) nm emission wavelengths was measured on an EnVision (Perkin Elmer) plate reader. Plate reads were normalized relative to the control inhibitor (0.29 uM artemisinin) and vehicle (DMSO) wells present on each plate and then corrected by an algorithm using vehicle-only control plates at the beginning and end of the compound plate stack.
On the technique in general: qHTS replaces the single test concentration by a dilution series.
Consider `CNCc1ccc(-c2[nH]c3cc(F)cc4c3c2CCNC4=O)cc1`, for which the activity, percent of control came out at 77.5%. `Cc1ccc(-n2nc(C(C)(C)C)cc2NC(=O)Nc2ccc(OCCN3CCOCC3)c3ccccc23)cc1`: the activity, percent of control was 14.4%. As to `NC(=O)C1CCCc2c1[nH]c1ccc(Cl)cc21` (stereo not given), the activity, percent of control was 94.6%.

On to `O=c1ncn2nc(Sc3ccc(F)cc3F)ccc2c1-c1c(Cl)cccc1Cl`, for which the activity, percent of control was determined as 80.3%. For `C[C@@H]1C[C@H]2[C@@H]3CCC4=CC(=O)C=C[C@]4(C)C3(F)[C@@H](O)C[C@]2(C)[C@@]1(O)C(=O)CO` (stereo not given in full), the activity, percent of control was 95.7%. Consider `COc1cc2nccc(Oc3ccc(NC(=O)NC4CC4)c(Cl)c3)c2cc1C(N)=O`, for which the activity, percent of control was determined as 67.5%.

`O=C1CCCC2=C1C(c1[nH]ncc1Cl)N=C(Nc1nc3ccccc3o1)N2` (stereo not given): the activity, percent of control was 105%. Consider `CC(C)OC(=O)C1=CN(C(=O)c2ccc(F)c(F)c2)CC(C)(C)c2c1[nH]c1ccccc21`, for which the activity, percent of control was determined as 36.4%. Take `Clc1ccc(Nc2nnc(Cc3ccncc3)c3ccccc23)cc1`: the activity, percent of control is 2.71%. `O=C(OCC#CCSc1nnc(-c2ccc3ccccc3c2)o1)c1cc2ccccc2s1`: the activity, percent of control was determined as 105%. As for `O=C(O)CCc1ccc(NCc2cccc(Oc3ccccc3)c2)cc1`, the activity, percent of control was found to be 102%. Turning to `Cc1cccc(-c2nn(C(=S)Nc3ccccc3)cc2-c2ccnc3ccccc23)n1`, the activity, percent of control came to 87.9%.

As to `COc1ccc(C2=N[C@H](c3ccc(Cl)cc3)[C@H](c3ccc(Cl)cc3)N2C(=O)N2CCNC(=O)C2)c(OC(C)C)c1`, the activity, percent of control was determined as 50.5%. Take `COCC(=O)NCC=Cc1ccc2ncnc(Nc3ccc(Oc4ccc(C)nc4)c(C)c3)c2c1`: the activity, percent of control was 24.1%. On to `O=C(C1CC1)N1CC[C@@H](Cn2c(-c3ccc(-c4ccc5occc5c4)cc3)nc3cnccc32)C1`, for which the activity, percent of control stood at 74.7%. Next, `c1ccc(-c2nn3c(c2-c2ccnc4cc(OCCN5CCOCC5)ccc24)CCC3)nc1`: 81.5%; `COc1ccccc1-c1cccc(-c2c(O)c3cc(C#N)c(Cl)cc3[nH]c2=O)c1`: 76%; `CC(C)(Sc1ccc(CCN(CCCCC2CCCCC2)C(=O)NC2CCCCC2)cc1)C(=O)O`: 100%. As for `C[C@]12CCC(=O)C=C1CC[C@@H]1[C@@H]2[C@@H](O)C[C@@]2(C)[C@H]1CC[C@]2(O)C(=O)CO`, the activity, percent of control was 92.4%. For the compound `Cc1ccccc1C(C(=O)NC1CCCC1)N(C(=O)Cn1cnc2ccccc21)c1cccc(F)c1` (stereo not given), the activity, percent of control amounted to 58.9%. Turning to `N#CC[C@H](C1CCCC1)n1cc(-c2ncnc3[nH]ccc23)cn1`, the activity, percent of control was found to be 48.8%.

As to `Nc1nccc(-c2ccc3noc(-c4ccc(Cl)cc4)c3c2)n1`, the activity, percent of control amounted to 76.1%. On to `CCc1cncnc1N1CCN(Cc2nc3ccc(C(F)(F)F)cc3[nH]2)CC1`, for which the activity, percent of control came out at 20.3%.

For the compound `O=C(O)c1ccc(-c2c[nH]c3ccc(-c4ccccc4)cc23)cc1C1CCCC1`, the activity, percent of control stood at 0.0014%. As to `Cc1cc(-c2ccc(CC(=O)Nc3ccc(-c4cccnc4)cc3)cc2)ccn1`, the activity, percent of control amounted to 88.9%.

In the case of `COc1ccc(-c2c(-c3ccc(O)cc3O)n[nH]c2C)cc1`, the activity, percent of control came to 5.32%. On to `Cc1ccc2c(c1)C(=O)[C@@]1(O)CCN(c3ccccc3)C1=N2`, for which the activity, percent of control came to 112%. `Oc1cccc(-c2nc(N3CCOCC3)c3oc4ncccc4c3n2)c1`: the activity, percent of control worked out at 2.54%. As for `Cc1csc(NC(=O)c2sc3nc4c(c(C(F)(F)F)c3c2N)CCC4)n1`, the activity, percent of control stood at 101%. Turning to `Cn1c(=O)c(F)c(Nc2ccc(I)cc2F)c2c(=O)n(C[C@@H](O)CO)cnc21`, the activity, percent of control was 71.7%. On to `Cc1cc(-c2nnc3n2CCCCC3)c(C)n1-c1ccc(F)cc1`, for which the activity, percent of control amounted to 9.31%. For `CCOc1cc(C(=O)Nc2ccc(Cl)c(-c3nc4ccccc4[nH]3)c2)cc(OCC)c1OCC`, the activity, percent of control turned out to be 15.9%.

Turning to `CCCc1nn(C)c2c(=O)[nH]c(-c3cc(S(=O)(=O)N4CCN(C)CC4)ccc3OCC)nc12`, the activity, percent of control was 102%. With `CCn1c(-c2nonc2N)nc2c(C#CC(C)(C)O)ncc(OC[C@H]3CCCNC3)c21`, the activity, percent of control is 2.74%.

In the case of `OCCC#Cc1nc(-c2ccc(F)cc2)c(-c2ccncc2)n1CCCc1ccccc1`, the activity, percent of control turned out to be 8.27%. Next, `COc1cccc2cc(-c3nc(C4CCC(C(=O)O)CC4)n4ncnc(N)c34)[nH]c12` (stereo not given): 53.2%; `CS(=O)(=O)Oc1ccc2c(NC(N)=O)c(C(=O)c3ccc(Cl)cc3Cl)oc2c1`: 83.2%.

With `Cc1[nH]c(=O)c(C#N)cc1-c1ccc2nccn2c1`, the activity, percent of control came out at 98.1%. As to `CNC(=O)c1ccc(C)c(-n2c(C)cc(OCc3ccc(F)cc3F)c(Br)c2=O)c1`, the activity, percent of control was 80.8%. For the compound `Cc1cc2c(F)c(Oc3ncnn4cc(OC[C@@H](C)O)c(C)c34)ccc2[nH]1`, the activity, percent of control was 101%.
